Reference: PubChem BioAssay (EPA / NIEHS)
Calls of active or inactive are those of the source. The calls were made as follows: active = hit-call score of the fitted dose curve at least 0.9, where 1 is the maximum; inactive = score below 0.9.

Test: ATG_M_06_CIS: Attagene CIS-FACTORIAL HepG2 Assay for M06 Transcription Factor (Internal Marker) (AID 2282950)
Details: HepG2 Attagene CIS-FACTORIAL M06 internal marker reporter; actives raise or lower the signal
Protocol: ATG_CIS is a cell-based, multiplexed-readout assay that uses HepG2, a human liver cell line, with measurements taken at 24 hours after chemical dosing in a 24-well plate.ATG_M_06_CIS is one of 52 assay component(s) measured or calculated from the ATG_CIS assay. It is designed to make measurements of mRNA induction, a form of inducible reporter, as detected with fluorescence intensity signals by Reverse transcription polymerase chain reaction (RT-PCR) and Capillary electrophoresis technology.Data from the assay component ATG_M_06_CIS was analyzed into 1 assay endpoint. This assay endpoint, ATG_M_06_CIS, was analyzed with bidirectional fitting relative to DMSO as the negative control and baseline of activity. Using a type of inducible reporter, measures of mRNA for gain or loss-of-signal activity can be used to understand the background control at the transcription factor-level as they relate to the gene . Furthermore, this assay endpoint can be referred to as a secondary readout, because this assay has produced multiple assay endpoints where this one serves a background control function. To generalize the intended target to other relatable targets, this assay endpoint is annotated to the background measurement intended target family, where the subfamily is internal marker.
Human liver HepG2 cells are transiently transfected with multiple reporter transcription units (MRTUs) in 6-well plates using FuGene 6 reagent (Roche; 3 ml FuGene/1 mg DNA). The MRTU constructs are regulated by a cis-regulating element (promoter). […] A major difference between the CIS and TRANS system is that in CIS activities of endogenous TFs are measured, whereas the TRANS assay evaluates changes in activities of exogenous, chimeric NR-Gal4 proteins. […] At the end of 24 hour incubation, total RNA was isolated using TriZol reagent (Invitrogen). The isolated RNA is then reverse-transcribed using oligo(dT) primer and Mo-MLV reverse transcriptase (Invitrogen) with DNAse I (Ambion) treatment for 30 min. The one-tenth of the produced cDNA was amplified by PCR using Taq DNA polymerase (Invitrogen) and two reporter sequence-specific primers. The PCR products were fluorescently labeled by primer extension with 6-arboxyfluorescein (6-FAM) 5'-labeled reporter sequence-specific primer (2 min at 95 C, 20 s at 68 C and 10 min at 72 C) and these products were digested with 5U of HpaI (New England Biolabs) for 2h at 37 C. The fragments were purified using Qiaquick PCR columns (Qiagen), analyzed on an ABI 3130xL genetic analyzer (Applied Biosystems) with peak positions identified by using a set of X-rhodamine (ROX)-labeled MapMarker1000 molecular weight standards (BioVentures). The raw capillary electrophoresis data was processed using Attagraph software (Attagene).

Row | SMILES | outcome
1 | NC(=S)Nc1ccccc1 | inactive
2 | Nc1cccc2ccccc12 | inactive
3 | ClC1(Cl)C2(Cl)C3(Cl)C4(Cl)C(Cl)(Cl)C5(Cl)C3(Cl)C1(Cl)C5(Cl)C24Cl (stereo not given) | inactive
4 | O=C(O)C(F)(F)C(F)(F)C(F)(F)C(F)(F)C(F)(F)C(F)(F)F | inactive
5 | CCC[CH2][Sn]([Cl])([Cl])[Cl] | inactive
6 | COP(=S)(OC)Oc1ccc(Sc2ccc(OP(=S)(OC)OC)cc2)cc1 | inactive
7 | CCOC(=O)Nc1cccc(OC(=O)Nc2ccccc2)c1 | inactive
8 | CC(C)c1ccc(CO)cc1 | inactive
9 | COc1cc2c(cc1OC)[C@@]13CCN4CC5=CCO[C@H]6CC(=O)N2[C@H]1[C@H]6[C@H]5C[C@H]43 | inactive
10 | Cc1ccc2ccccc2c1C | inactive
11 | CCc1ccccc1N | inactive
12 | O=CC=O | inactive
13 | O=C1CCCN1 | inactive
14 | CN(C)N=O | inactive
15 | COC[C@H](C)N(C(=O)CCl)c1c(C)csc1C | inactive
16 | Nc1cccc(Cl)c1 | inactive
17 | O=[N+]([O-])c1ccc2c3c(cccc13)CC2 | inactive
18 | C[C@]12CCC(=O)C[C@@H]1CC[C@@H]1[C@@H]2CC[C@]2(C)[C@@H](O)CC[C@@H]12 | inactive
19 | CC(=O)OC(c1ccccc1)C(Cl)(Cl)Cl (stereo not given) | inactive
20 | N#CCc1ccc(Cl)cc1 | inactive

Row | SMILES | outcome
21 | CC(C)OC(=O)Nc1ccccc1 | inactive
22 | COP(=S)(OC)Oc1c(Cl)cc(C)cc1Cl | inactive
23 | O=C(CCl)CCl | inactive
24 | CC(C)(OO)c1ccccc1 | inactive
25 | O=c1[nH]c(=O)[nH]c(=O)[nH]1 | inactive
26 | CCCCCCCCc1ccc(O)cc1 | inactive
27 | N#CCCO | inactive
28 | CC(C)(C)CC(C)(C)c1ccc(O)cc1 | inactive
29 | ClC(Cl)=C(Cl)C(Cl)=C(Cl)Cl | inactive
30 | O=C1C2(Cl)C3(Cl)C4(Cl)C(Cl)(Cl)C5(Cl)C3(Cl)C1(Cl)C5(Cl)C24Cl (stereo not given) | inactive
31 | C[C@@H]1C[C@@H]([C@H](O)CC2CC(=O)NC(=O)C2)C(=O)[C@@H](C)C1 | inactive
32 | NNC(=S)NN | inactive
33 | CCCCC(CC)CO[N+](=O)[O-] (stereo not given) | inactive
34 | CC(=O)C(Cl)C(=O)N(C)C (stereo not given) | inactive
35 | CC(=[OH+])/C=C(/C)[O-].CC(=[OH+])/C=C(/C)[O-].CC(=[OH+])/C=C(/C)[O-].[Al] | inactive
36 | COc1ccc(C=O)cc1OC | inactive
37 | O=C(NCO)NCO | inactive
38 | CC(=O)[O][Hg][c]1ccccc1 | inactive
39 | COc1cc(-c2ccc(N)c(OC)c2)ccc1N | inactive
40 | C[C@H]1CCCC(=O)CCC/C=C/c2cc(O)cc(O)c2C(=O)O1 | inactive
